Compound activity as filed in PubChem.
PMP22 txn prim: modulates PMP22 transcription in S16 Schwann cells. S16 Pmp22-F2sN Schwann cells, FLuc/NLuc coincidence luminescence, 24 h. Potency, µM (top dose mostly 57.5 µM), hits mostly inhibitors. 2% of 43,000 active; active = clear falling dose curves in both reporters; inconclusive = both reporters move, but less clearly or upward; inactive = either reporter flat; the % is the NLuc reporter signal
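Transcriptional readout in edited S16(c9) cells: two luciferases reported from the Pmp22 locus, measured in turn after 24 h compound incubation.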
p53null 32C kill: p53 null cell cytotoxicity, permissive temperature; H1299-neo p53 null cells, ATP luminescence, 24 h, 32C; Potency, µM (doses to about 46.1 µM), usual class: cytotoxic; 0.62% of 55,000 active; AID 903; also: nearly all actives have a fitted effect of over 55% in size
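AC50 values derive from Hill modelling of qHTS concentration-response data (up to 46 uM) in H1299-neo cells. Cells were treated 24 h at 32C following overnight attachment at 37C; viability was read as cellular ATP.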
pS6 MEF inh: inhibitors of mTORC1 signaling in Tsc2-/- p53-/- MEF cells | Tsc2-/- p53-/- MEF, phospho-rpS6 immunofluorescence/PI, 24 h | Potency, µM (highest dose often 38.3 µM), usual class: inhibitors | 0.78% of 44,000 active | AID 493208; also: nearly all actives have a fitted effect of over 50% in size
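Read-out: phospho-S6 Alexa-488 intensity over PI intensity per well, scored as % active cells using thresholds from rapamycin (7.5 nM) and DMSO controls. Tsc2-/-, p53-/- MEFs exposed to compound for 24 h; PI cell count recorded as viability.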
p53null 39C kill: selectivity test: cytotoxicity in p53 null cells, nonpermissive temperature; Potency, µM (titrated, usually from 46.1 µM), actives largely listed as cytotoxic; AID 904; H1299 p53-null (neo) cells, 39C, ATPlite viability, 24 h; 0.97% of 55,000 active; also: nearly all actives have a fitted effect of over 50% in size
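Luminescent ATP signal reported cell survival after H1299 lines (neo, p53 null; or p53 A138V) received up to 46 uM compound and 24 hr incubation at 39C.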
SKOV3 invasion: inhibitors of ovarian cancer cell adhesion and invasion in omental model; AID 1963576; Potency, µM (series often up to 45.8 µM), most hits filed as inhibitors; 0.1% of 46,000 active; SKOV3ip1-GFP adhesion/invasion on 3D omental model, fluorescence; also: nearly all actives have a fitted effect of over 65% in size
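qHTS, 4-pt dose (0.36-46 umol/L); SKOV3ip1-GFP, 1,200 cells/well, no FBS; primary omental fibroblast/mesothelial co-culture 48 h pre-grown; 2 h RT + 16 h 37 C; PBS wash, 4% PFA; GFP count 488/509 nm.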
S16 F2sN tox: cytotoxicity in S16 Pmp22-F2sN Schwann cells; Potency, µM (highest dose often 57.5 µM), usual class: cytotoxic; S16 Pmp22-F2sN Schwann cells (luciferase reporters placed in the Pmp22 gene) viability, CellTiter-Glo, 24 h; AID 1508642; 0.48% of 43,000 active; also: nearly all actives have a fitted effect of over 65% in size
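S16 Schwann cells carrying the Pmp22-F2sN reporter, seeded in 1536-well format, were exposed to library compounds for 24 h at 37C. Viability was read as CellTiter-Glo luminescence after 15 min at room temperature.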
Numbers stand for hits; . = inactive; ? = inconclusive; / = not tested or not shown; [ ] = another dose, or the depositor's remark. The list is not random: actives were taken first. Their share in the collection is about 3.1%. Unless noted, calls follow the shape of the dose curve; as a rule, active = well fitted curve in the direction sought with a large enough effect; inconclusive = small, poorly fitted or top-dose-only effect, or another doubt; inactive = no such curve, though single readings can be large; an effect the other way counts as inactive or inconclusive.

SMILES	PMP22 txn prim	p53null 32C kill	pS6 MEF inh	p53null 39C kill	SKOV3 invasion	S16 F2sN tox
CCOc1ccc(C2CC(=O)c3c([nH]c(C(=O)OC4CCC(C)CC4)c3C)C2)cc1 (stereo unspecified)	.	.	.	.	.	.
O=C(Nc1ccccc1)Nc1ccc(-c2ccc(C(=O)[C@H]3CCC[C@H]3C(=O)O)cc2)cc1	/	/	/	/	.	/
CC1CCN(c2nc(-c3ccc(C(C)(C)C)cc3)nc3ccccc23)CC1	?	13µM	.	13µM	.	.
CSc1ccc(/C=C/c2nc3ccccc3n2S(=O)(=O)c2cccc(Cl)c2)cc1	?	3.2µM	.	4µM	?	?
O=C(CSc1nc2c(oc3ccccc32)c(=O)[nH]1)Nc1cccc(Cl)c1	?	10µM	.	10µM	.	.
Cc1ccc(-c2cc(-c3ccccc3)no2)c(O)c1	/	7.9µM	/	/	/	/
CC(C)(C)c1ccc(S(=O)(=O)N2CCC(c3ccncc3)CC2)cc1	?	?	18µM	?	.	?
O=C(C=Cc1ccc(CN(CCO)CCc2c[nH]c3ccccc23)cc1)NO	/	/	/	/	.	/
CC(=O)O[C@@]12CO[C@H]1C[C@H](O)[C@@]1(C)C(=O)[C@H](O)C3=C(C)[C@@H](OC(=O)C(O)[C@@H](NC(=O)OC(C)(C)C)c4ccccc4)C[C@@](O)([C@@H](OC(=O)c4ccccc4)[C@@H]21)C3(C)C (stereo partly specified)	/	/	/	/	.	/
CCSc1ncc(Cl)c(C(=O)Nc2ccc(S(=O)(=O)N(C)c3ccccc3)cc2)n1	?	.	.	.	.	.
O[C@@H](CNC[C@H](O)[C@H]1CCc2cc(F)ccc2O1)[C@@H]1CCc2cc(F)ccc2O1	/	/	/	/	.	/
Oc1ccc(Nc2nc(-c3ccc(Cl)cc3)nc3ccccc23)cc1	?	?	?	16µM	.	?
Cc1ccc(C)c(N2CCN(CCCNC(=O)c3cnn(-c4ccccc4Cl)c3C3CCN(C(=O)OC(C)(C)C)CC3)CC2)c1	?	.	?	13µM	?	?
O=C(O)c1ccc(Nc2ncc3c(n2)-c2ccc(Cl)cc2C(c2c(F)cccc2F)=NC3)cc1	/	/	/	/	.	/
CCCCN(C)C(=O)CSc1c2c(nc3ccc(Cl)cc13)CCCC2	?	.	18µM	.	.	.
CCOc1ccc(NC(=O)Cn2c(=O)n(-c3ccccc3)c(=O)c3ccc(C(=O)NCc4ccc5c(c4)OCO5)cc32)cc1	?	.	.	16µM	.	.
CCOc1ccc(-c2nonc2NC(=O)c2oc3cc(Br)ccc3c2C)cc1	9.5µM	?	.	?	.	?
CCN(CC)c1ccc(C(=O)NCc2ccc3c(c2)CCN3C(=O)c2ccc(F)cc2)cc1	7.27µM	.	.	.	.	?
COc1ccc(N2CCN(C(=O)C(C)n3nc(C)c4sc5ccccc5c4c3=O)CC2)cc1 (stereo unspecified)	?	.	1.3µM	13µM	?	.
COC(=O)c1cc(S(=O)(=O)N2CCN(c3cccc(C)c3)C(C)C2)cn1C (stereo unspecified)	.	.	.	12.6µM	.	.
Cc1cc(C(=O)NOCCO)c(Nc2ccc(I)cc2F)n(C)c1=O	/	/	/	/	.	/
O=C(O)c1cn(C2CC2)c2cc(N3CCNCC3)c(F)cc2c1=O	/	/	/	/	.	/
CCOc1ccc(-c2nonc2NC(=O)c2oc3cc(C)ccc3c2C)cc1	.	.	?	.	.	.
Nc1c(C(=O)NCc2ccccc2)nnn1Cc1cccc(Br)c1	3.03µM	.	.	.	.	?
CC(C)Oc1ccc(C(=O)Nc2nnc(SCC(=O)N3CCOCC3)s2)cc1	/	0.56µM	/	0.63µM	/	/
SMILES	PMP22 txn prim	p53null 32C kill	pS6 MEF inh	p53null 39C kill	SKOV3 invasion	S16 F2sN tox
COc1cc2c(Nc3ccc(Cl)c(Cl)c3F)ncnc2cc1OCC1C[C@@H]2CN(C)C[C@H]2C1	/	/	/	/	.	/
Cc1ccccc1NC(=O)CSc1ncc2c(n1)-c1ccccc1N(C)S2(=O)=O	.	.	.	.	.	.
CCOc1cc2ncc(C#N)c(Nc3ccc(OCc4ccccn4)c(Cl)c3)c2cc1NC(=O)C=CCN(C)C	/	/	/	/	.	/
COc1ccc(NS(=O)(=O)c2ccc(N3CCCCS3(=O)=O)cc2)cc1Cl	7.27µM	.	.	.	.	?
OC[C@H]1O[C@@H](O[C@H]2[C@@H](O)[C@@](O)(CO)O[C@@H]2CO)[C@H](O)[C@@H](O)[C@@H]1O	/	/	/	/	.	/
COc1ccc(S(=O)(=O)NCC(c2ccco2)S(=O)(=O)c2cccs2)cc1OC (stereo unspecified)	?	.	.	.	.	20µM
COc1ccc(NC(=O)CSc2nc(-c3cccs3)cc(C(F)(F)F)n2)cc1Cl	?	.	.	.	.	.
CCN(c1ccccc1)S(=O)(=O)c1nnc(NC(=O)c2cccs2)s1	.	1.26µM	.	1µM	.	.
O=C(NC1CC1)c1ccc(Cn2c(SCc3ccccc3F)nc3cccnc32)cc1	?	?	.	12.6µM	.	?
CCOc1ccccc1Nc1nc(-c2cccc(Cl)c2)c2c(n1)-c1ccccc1OC2	.	?	2.9µM	13µM	.	.
Cc1c(C(=O)OCc2ccccc2)[nH]c2c1C(=O)CC(c1ccc(Cl)cc1)C2 (stereo unspecified)	?	.	?	.	.	.
CCN(CC)c1cc(C)c2cc(NC(=O)/C=C/c3cc(OC)c(OC)c(OC)c3)ccc2n1	?	?	18.5µM	22.4µM	?	?
COc1cccc(C2=CC(c3ccccc3F)n3c(nc4ccccc43)N2)c1 (stereo unspecified)	?	11.2µM	.	?	.	?
Cc1cccc(-n2nnnc2S(C)(=O)=O)c1	6.7µM	14µM	0.41µM	.	?	5µM
O=C(Cn1c(=O)n(Cc2ccccc2)c(=O)c2sc3ccccc3c21)Nc1ccccc1	?	?	.	.	.	.
Cc1cc(OCCCn2c(CCNC(=O)C3CCCCC3)nc3ccccc32)ccc1Cl	?	?	.	25µM	?	?
C=C(C)[C@@H]1CC[C@]2(C)CC[C@]3(C)[C@H](CC[C@@H]4[C@@]5(C)CC[C@H](O)C(C)(C)[C@H]5CC[C@]43C)[C@@H]12	/	/	/	/	.	/
O=S(=O)(c1ccc(Br)cc1)c1nnn2c1nc(Nc1cccc(C(F)(F)F)c1)c1sccc12	?	.	.	.	.	.
CCCCNC(=O)C1CCN(Cc2nc(-c3ccc(OC)c(OC)c3)oc2C)CC1	.	.	.	.	.	.
COc1ccc(OC(=O)c2cc(-c3ccc4c(c3)OCCO4)on2)cc1	.	12.6µM	.	?	.	.
CN1CCN(c2cc(C(=O)Nc3ccc4c(c3)-c3c(c(C(N)=O)nn3-c3ccc(F)cc3)CC4)c(Cl)cn2)CC1	/	/	/	/	.	/
CCOC(=O)c1cccc(NC(=O)c2ccc3c(Cl)c4c(nc3c2)CCC4)c1	.	?	?	0.398µM	.	.
COc1cc(NC(=O)c2cc(-c3ccc(Cl)c(Cl)c3)on2)cc(OC)c1OC	/	?	.	25µM	?	/
CCN(CC)CCOC(=O)c1ccc(NC(=O)c2nn(-c3ccc(C)cc3)c(=O)c3c2c2ccccc2n3C)cc1	5.1µM	6.3µM	0.93µM	4µM	?	4.5µM
